Test results: PubChem BioAssay AID1511 (Johns Hopkins Ion Channel Center, 2009)
Among all 310,000 compounds or so, about 1,600 (0.52%) were called active. Shown is part of a subset that was picked to be rich in actives. Unmarked numbers belong to inactive results.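 The calls were made as follows: active = activation above the mean of controls blocked by dofetilide plus 5 SD; inactive = the rest.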

Target: Voltage-gated inwardly rectifying potassium channel KCNH2 (Homo sapiens) (UniProt Q12809)
Test: hERG rescue from dofetilide block, primary screen, cell-based, CHO-hERG, FluxOR thallium flux, dofetilide IC70 (AID 1511);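 also: thallium influx through hERG after potassium depolarization seen as dye fluorescence rise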
Settings: dofetilide IC70 present, at 10 µM, active compounds read high

Chain of Voltage-gated inwardly rectifying potassium channel KCNH2 (Homo sapiens) (Q12809 whole entry, looked up): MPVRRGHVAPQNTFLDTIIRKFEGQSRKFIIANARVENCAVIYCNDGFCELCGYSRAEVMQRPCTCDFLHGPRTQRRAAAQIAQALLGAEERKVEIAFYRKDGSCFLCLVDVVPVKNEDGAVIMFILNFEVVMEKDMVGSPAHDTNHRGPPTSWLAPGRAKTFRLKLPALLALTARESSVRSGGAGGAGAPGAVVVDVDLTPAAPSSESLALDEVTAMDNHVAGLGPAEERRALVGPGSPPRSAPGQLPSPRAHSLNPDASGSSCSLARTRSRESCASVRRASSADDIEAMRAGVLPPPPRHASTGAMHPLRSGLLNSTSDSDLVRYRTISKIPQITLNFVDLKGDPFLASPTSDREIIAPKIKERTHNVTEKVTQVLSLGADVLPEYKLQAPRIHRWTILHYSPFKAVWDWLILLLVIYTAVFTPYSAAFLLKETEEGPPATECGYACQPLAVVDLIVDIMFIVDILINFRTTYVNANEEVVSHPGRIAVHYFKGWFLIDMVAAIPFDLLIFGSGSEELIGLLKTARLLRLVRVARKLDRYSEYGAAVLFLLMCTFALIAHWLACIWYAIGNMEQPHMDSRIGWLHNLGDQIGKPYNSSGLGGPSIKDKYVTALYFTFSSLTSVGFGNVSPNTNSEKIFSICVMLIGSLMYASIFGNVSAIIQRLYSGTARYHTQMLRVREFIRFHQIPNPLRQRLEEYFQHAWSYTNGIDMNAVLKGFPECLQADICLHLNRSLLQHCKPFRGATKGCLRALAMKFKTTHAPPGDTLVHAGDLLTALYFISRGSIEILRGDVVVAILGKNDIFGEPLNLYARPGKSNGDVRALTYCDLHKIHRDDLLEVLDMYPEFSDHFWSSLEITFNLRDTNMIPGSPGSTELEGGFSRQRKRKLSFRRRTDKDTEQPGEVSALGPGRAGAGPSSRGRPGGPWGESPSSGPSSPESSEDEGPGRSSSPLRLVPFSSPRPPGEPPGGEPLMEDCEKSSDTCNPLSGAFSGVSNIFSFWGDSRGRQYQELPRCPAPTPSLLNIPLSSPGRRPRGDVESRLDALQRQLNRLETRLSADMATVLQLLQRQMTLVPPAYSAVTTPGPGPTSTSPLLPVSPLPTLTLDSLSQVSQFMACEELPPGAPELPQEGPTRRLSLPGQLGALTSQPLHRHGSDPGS

Row | SMILES | activation (rescue from dofetilide block), less the hit threshold
1 | CCCCOC(=O)c1ccc(NC(c2ccc(C)cc2)P(=O)(OC)OC)cc1 (centres undefined) | -14.4%
2 | Cc1ccc(S(=O)(=O)Oc2ccc(/C=N/NC(=O)c3c(Cl)cnn3C)cc2)cc1 | -18.1%
3 | O=C(CSc1nnnn1C1CCCC1)Nc1ccc2c(c1)OCCO2 | 6.54% (active)
4 | Cc1ccc2nc(-c3ccncc3)cc(C(=O)Nc3ccncc3)c2c1 | -6.13%
5 | CC1CCN(C(=S)NC2CC3CCC2C3)CC1 (centres undefined) | -8.02%
6 | S=c1[nH]c2ccccc2c2ccccc12 | 6.26% (active)
7 | CCN1CCc2nc(NC(=O)c3cc(F)c(F)cc3Cl)sc2C1 | 15.1% (active)
8 | CCNC(=S)Nc1ccc(OC(F)(F)F)cc1 | -17.9%
9 | Cc1ccn(C(CC(=O)c2ccc(Br)cc2)C(=O)O)n1 (centres undefined) | 5% (active)
10 | O=C(Cn1cnc2ccccc2c1=O)Nc1cccc(S(=O)(=O)N2CCCCC2)c1 | -13.8%
11 | Cc1ccc(NC(=O)CSc2nnc(CNC(=O)c3ccccc3F)o2)cc1Cl | -8.43%
12 | O=C(Nc1ccc(-c2cscn2)cc1)C1CCCN(Cc2ccc(CO)o2)C1 (centres undefined) | -2.17%
13 | CCCNCc1cc(OCC)c(OCC(=O)Nc2ccccc2)cc1Br | -25.3%
14 | C=Cn1cc[n+](CC(=O)c2ccc(OC)c(OC)c2)c1 | -13.3%
15 | Cn1c(SCC(=O)N2CCOCC2)nnc1-c1ccc2ncccc2c1 | -4.81%
16 | CCOC(=O)c1ccc(Nc2cc3ccccc3c(=O)[nH]2)cc1 | -10.6%
17 | O=P(O)(CP(=O)(c1ccccc1)c1ccccc1)c1ccccc1O | 6.37% (active)
18 | COc1cc(-c2noc(C3CCCN(S(=O)(=O)c4cccc(Cl)c4)C3)n2)cc(OC)c1OC (centres undefined) | -11.3%
19 | COc1nc(NC2CCCCC2)nc(N2CCCCCC2)n1 | -7.83%
20 | COCCCNC(=O)/C(C#N)=C/c1c(N2CCCCCC2)nc2ccccn2c1=O | -4.19%
21 | Cc1ccc(C)c(C(C)NC(=O)C2CCCO2)c1 (centres undefined) | -6.97%
22 | Cn1c(SCC(=O)N2CCCC2)nnc1-c1ccc2c(c1)OCO2 | -8.24%
23 | CCOC(=O)C1CCN(c2c(Nc3cc(C)cc(C)c3)c(=O)c2=O)CC1 | -11.1%
24 | COCCCNC(=O)CN1C(=O)CSc2ccc(S(=O)(=O)N3CCOCC3)cc21 | -5.64%
25 | Cc1onc(-c2ccc(Cl)cc2)c1-c1ccnn1S(=O)(=O)c1ccc(Cl)cc1 | -7.23%

Row | SMILES | activation (rescue from dofetilide block), less the hit threshold
26 | O=C(N/N=C/c1cccnc1)c1cc2ccccc2cc1O | -0.07%
27 | COCCN1C=C2C(=O)C(C)(OC(=O)C3CCCC3)C(=O)C=C2C=C1c1ccsc1 (centres undefined) | -7.58%
28 | COc1ccc(C(=O)N2CCCN(C)CC2)c(OC)c1 | 0.38%
29 | CCCCn1c(=S)[nH]c2ccccc2c1=O | 7.08% (active)
30 | COc1ccc(-c2cc(C(=O)N(C)Cc3ccccc3)c3ccccc3n2)cc1 | -21.9%
31 | S=c1[nH]c(-c2cccs2)cn1-c1ccccc1 | 8.23% (active)
32 | COc1cccc(CNCc2ccc3c(c2)OCO3)c1 | -1.37%
33 | O=C(NCC1CC1)c1onc(CSc2ccccc2)c1C(=O)NCC1CC1 | -9.81%
34 | Cc1ccc2c(c1)N(CC(=O)N1CCC(C)CC1)C(=O)c1cccnc1O2 | -4.18%
35 | Cc1ccc(NC(=O)CSCC(=O)NC2CCCCC2)cc1 | -3.26%
36 | COc1ccc(N2CCN(c3ccc([N+](=O)[O-])nc3)CC2)cc1 | 7.73% (active)
37 | COc1ccc(Cl)cc1C(=O)NNC(=S)NC(=O)/C=C/c1ccco1 | 34.2% (active)
38 | COc1cc(OC)cc(/C(N)=N/O)c1 | -15.6%
39 | COC(=O)c1sc(NC(=S)NC(=O)c2ccc(C)cc2)nc1C | 7.72% (active)
40 | C=CCN1C(=O)C(Cc2cccc(Cl)c2)S/C1=N/N=C/c1ccco1 (centres undefined) | -5.7%
41 | CCc1cc2c(=O)c(-c3ccc(F)cc3)c(C(F)(F)F)oc2cc1OCC(=O)O | -11.1%
42 | Cc1cc2c(cc1S(=O)(=O)NCc1ccc(Cl)cc1)OCC(=O)N2 | -9.71%
43 | Cc1cc(NC(=O)CSc2nc3ccccc3n2CC(C)C)no1 | -8.27%
44 | CC1CCN(S(=O)(=O)c2ccc3ncn(CC(=O)N(C)C4CCCCC4)c(=O)c3c2)CC1 | -5.76%
45 | O=C(NC1CCCC1)C(c1c(F)cccc1Cl)N(C(=O)c1csnn1)C1CC1 (centres undefined) | -2.39%
46 | O=C(C1CCCN1S(=O)(=O)c1ccc(Br)cc1)N1CCOCC1 (centres undefined) | -0.78%
47 | Cc1cccc(NC(=O)Cc2ccc(Br)cc2)n1 | -12.3%
48 | CCc1cc2c(=O)c(-c3ccon3)c(N)oc2cc1OC | 5.25% (active)
49 | COC(=O)c1cn(C)c2ccc(S(=O)(=O)N3CC(C)CC(C)C3)cc2c1=O (centres undefined) | -10.9%
